Drawing on PubChem BioAssay AID652071 (NMMLSC, 2013), this text covers outcome for 15 compounds.

This experiment can be described thus: yeast cytosolic pH changes via V-ATPase – S. cerevisiae, pHLuorin, powder set 4, dose response (AID 652071). The conditions noted are these: S. cerevisiae pHLuorin cytosolic pH fluorescence; series mostly up to 100 µM.

The structures appear in SMILES notation. Calls of active or inactive are those of the source. How the calls were made is not given here.

With `NC(=O)c1ccc(C(=O)Nc2ccccc2N2CCCCC2)o1`, the compound was called inactive.

In the case of `CC(=O)N1CCN(c2ccccc2NC(=O)c2ccc(C(N)=O)o2)CC1`, the call was inactive.

Regarding `CN(C)C(=O)c1cccc(C(=O)Nc2ccccc2N2CCCCC2)c1`, the outcome was inactive.

In the case of `CN1CCN(c2ccccc2NC(=O)c2cnc(N)o2)CC1`, the result was inactive.

For `O=C(Nc1ccccc1N1CCCCC1)c1cncc(Cl)n1`, the compound was classed as inactive.

`CC(=O)N1CCN(c2ccccc2NC(=O)c2cc(C(F)(F)F)ccn2)CC1`: the outcome was inactive.

In the case of `O=C(Nc1ccccc1N1CCCCC1)c1occc1-c1ccccc1`, the call was inactive.

Turning to `CC(C)(C)c1ccc(C(=O)Nc2ccccc2N2CCCCC2)o1`, the outcome was inactive.

As for `CN1CCN(c2ccccc2NC(=O)c2cc(C(F)(F)F)ccn2)CC1`, the outcome was inactive.

Regarding `Cc1cncc(C(=O)Nc2ccccc2N2CCCCC2)n1`, the call was inactive.

`CN1CCN(c2ccccc2NC(=O)c2cccc(C(=O)N(C)C)c2)CC1`: the compound was called inactive.

For `N#CCc1cccc(C(=O)N2CCN(c3nc4ccc(F)cc4s3)CC2)c1`, the call was inactive.

As to `CN1CCN(c2ccccc2NC(=O)c2cccc(C(N)=O)c2)CC1`, the call was inactive.

For the compound `CC(=O)N1CCN(c2ccccc2NC(=O)c2occc2-c2ccccc2)CC1`, the compound was classed as inactive.

On to `CC(=O)N1CCN(c2ccccc2NC(=O)c2ccc(C(C)(C)C)o2)CC1`, for which the call was inactive.
